# Where “and” joins values, the source holds several entries; their conditions need not be identical. Equal entries are not always repeated. Records with an inconclusive call do not appear. Entries that show only a call come without a potency. Where a structure was tested more than once in an assay, its records may differ in their call. Calls of active or inactive are those of the source. Unless noted, calls follow the shape of the dose curve; as a rule, active = well fitted curve in the direction sought with a large enough effect in the repeat runs; inconclusive = weak or mixed curves; inactive = no such curve, though single readings can be large; an effect the other way counts as inactive or inconclusive.
# Columns and labels:
# [1] = qHTS assay to identify small molecule agonists of the NFkB signaling pathway - cell viability counter screen (AID 1159515; calls by dose curve; also: nearly all actives have a fitted effect of over 55% in size; also: potency is read from the fitted curve at half-maximal effect)
# Summary of the method: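 5 hr compound treatment of NFkB-bla ME-180 cells (2,000/well, seeded overnight beforehand), followed by reporter substrate for 1.5 hr. CellTiter-Glo added afterward; luminescence after 30 min RT.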
# [2] = qHTS assay to identify small molecule agonists of the endoplasmic reticulum stress response signaling pathway - cell viability counter screen (AID 1159517; calls by dose curve; also: nearly all actives have a fitted effect of over 50% in size; also: potency is read from the fitted curve at half-maximal effect)
# Summary of the method: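 Cells, HeLa ESRE-bla; density, 1,500/well; dosing, 5 hr at 37 C, 5% CO2; readout, CellTiter-Glo luminescence after 30 min RT.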
# [3] = qHTS assay to identify small molecule antagonists of the retinoid-related orphan receptor gamma (ROR-gamma) signaling pathway - cell viability counter screen (AID 1159520); also: nearly all actives have a fitted effect of over 50% in size; also: potency is read from the fitted curve at half-maximal effect
# Summary of the method: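 Cytotoxicity was read from cellular ATP (CellTiter-Glo luminescence) after 16 hr at 37 C with 1 uM doxycycline induction. The inducer was added 2 hr after compound transfer to Tet-on ROR gamma CHO cells.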
# [4] = qHTS assay to identify small molecule agonists of the AP-1 signaling pathway - cell viability counter screen (AID 1159525; calls by dose curve; also: nearly all actives have a fitted effect of over 55% in size; also: potency is read from the fitted curve at half-maximal effect)
# Summary of the method: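 Luminescent ATP readout (Cell Titer Glo, 30 min RT), normalised to DMSO and tetra n-octyl ammonium bromide controls. Cells were ME-180 AP-1-bla in 0.5% dialyzed FBS Opti-MEM, with a 5 h, 37 °C compound exposure.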
# [5] = qHTS assay to identify small molecule antagonists of the peroxisome proliferator-activated receptor delta (PPARd) signaling pathway - cell viability counter screen (AID 743213); also: nearly all actives have a fitted effect of over 50% in size; also: potency is read from the fitted curve at half-maximal effect
# Summary of the method: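 PPARd-bla HEK293H cells (3000/well) got compound plus 300 nM L165041 agonist for 17 h at 37 C. Viability in the same wells came from CellTiter-Glo luminescence after 30 min at room temperature.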
# [6] = qHTS assay to identify small molecule antagonists of the farnesoid-X-receptor (FXR) signaling pathway - cell viability counter screen (AID 743221; active = well fitted cell-killing curve with a large enough effect in the repeat runs, not every such curve was filed as active; also: nearly all actives have a fitted effect of over 50% in size; also: potency is read from the fitted curve at half-maximal effect)
# Summary of the method: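 Multiplexed counter screen: viability of FXR-bla HEK 293T cells under agonist stimulation by chenodeoxycholic acid (50 uM, final) and test compound for 16 h at 37 C, measured by CellTiter-Glo luminescence in the reporter wells.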
# [7] = qHTS assay to identify small molecule agonists of the vitamin D receptor (VDR) signaling pathway - cell viability counter screen (AID 743224); also: nearly all actives have a fitted effect of over 50% in size; also: potency is read from the fitted curve at half-maximal effect
# Summary of the method: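 Here cell health was gauged by luminescent ATP detection (CellTiter-Glo, 30 min RT) in VDR-bla cells that had been incubated with test compounds for 16 h at 37C and 5% CO2.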
# [8] = qHTS assay to identify small molecule antagonists of the vitamin D receptor (VDR) signaling pathway - cell viability counter screen (AID 743225); also: nearly all actives have a fitted effect of over 50% in size; also: potency is read from the fitted curve at half-maximal effect
# Summary of the method: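 HEK293T VDR-bla; cpd + 1a,25-(OH)2D3 3 nM final, 16 h 37C/5% CO2; B/G FRET substrate 2 h RT; then CellTiter-Glo 30 min RT, luminescence.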
# [9] = qHTS assay to identify small molecule agonists of the endoplasmic reticulum stress response signaling pathway (AID 1159516; active = well fitted activation curve with a large enough effect in the signal ratio in the repeat runs, not every such curve was filed as active; the % refers to the signal ratio)
# Summary of the method: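 Reporter HeLa cells (ESRE-beta-lactamase) underwent 5 hr compound incubation at 37 C and 5% CO2 in quantitative HTS format. Detection followed 2 hr of FRET substrate loading at room temperature.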
# [10] = qHTS assay to identify small molecule agonists of the AP-1 signaling pathway (AID 1159526; calls by dose curve)
# [11] = qHTS assay to identify small molecule agonists of the RXR signaling pathway - cell viability counter screen (AID 1159529); also: nearly all actives have a fitted effect of over 50% in size; also: potency is read from the fitted curve at half-maximal effect
# Summary of the method: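 Steps: seed RXR-alpha-UAS-bla HEK 293T cells in assay medium containing 2% charcoal-stripped FBS; incubate 5 hr; add compounds in DMSO; incubate 16 hr at 37 C; after the bla read, add CellTiter-Glo and read luminescence at 30 min.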
# [12] = qHTS assay to identify small molecule agonists of the farnesoid-X-receptor (FXR) signaling pathway - cell viability counter screen (AID 743218); also: nearly all actives have a fitted effect of over 45% in size; also: potency is read from the fitted curve at half-maximal effect
# Summary of the method: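 After 16 h at 37 C with test compounds, FXR-bla HEK 293T cells were given LiveBLAzer B/G substrate for 2 h at RT and then CellTiter-Glo; luminescence was taken after 30 min.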
# [13] = molecular target: Nuclear receptor ROR-gamma (Homo sapiens) (UniProt P51449); assay: qHTS assay to identify small molecule antagonists of the retinoid-related orphan receptor gamma (ROR-gamma) signaling pathway (AID 1159521; also: nearly all actives have a fitted effect of over 50% in size; also: potency is read from the fitted curve at half-maximal effect)
# Summary of the method: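 Cells were plated, rested 4 h at 37 C, exposed to compounds for 2 h, then given 1 uM final doxycycline hyclate to induce RORγ expression. After 16 h, ONE-Glo luminescence from the ROR response element reporter was measured.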
# [14] = molecular target: Bile acid receptor (Homo sapiens) (UniProt Q96RI1); assay: qHTS assay to identify small molecule antagonists of the farnesoid-X-receptor (FXR) signaling pathway (AID 743217; active = well fitted inhibition curve with a large enough effect in the signal ratio in the repeat runs, not every such curve was filed as active; the % refers to the signal ratio)
# Summary of the method: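 In this cell-based antagonist screen, inhibition of CDCA-driven (50 uM final) UAS-beta-lactamase expression in HEK 293T cells was measured by FRET fluorescence following 16 h compound exposure at 37 °C.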
# [15] = molecular target: Bile acid receptor (Homo sapiens) (UniProt Q96RI1); assay: qHTS assay to identify small molecule agonists of the farnesoid-X-receptor (FXR) signaling pathway (AID 743220; active = well fitted activation curve with a large enough effect in the signal ratio in the repeat runs, not every such curve was filed as active; the % refers to the signal ratio)
# Summary of the method: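 Beta-lactamase reporter under UAS control in GeneBLAzer FXR HEK 293T cells (5000/well) measured with LiveBLAzer FRET substrate after 2 h at room temperature. Compound exposure lasted 16 h at 37C.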
# [16] = molecular target: Retinoic acid receptor RXR-alpha (Homo sapiens) (UniProt P19793); assay: qHTS assay to identify small molecule agonists of the RXR signaling pathway (AID 1159527; calls by dose curve; also: nearly all actives have a fitted effect of over 35% in size)
# Summary of the method: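 Cells plated at 2,000/well, rested 5 hr at 37 C, pin-dosed with DMSO compound solutions, incubated 16 hr, then loaded with B/G FRET substrate for 2 hr at RT before dual-emission fluorescence reading.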
# [17] = molecular target: Peroxisome proliferator-activated receptor delta (Homo sapiens) (UniProt Q03181); assay: qHTS assay to identify small molecule agonists of the peroxisome proliferator-activated receptor delta (PPARd) signaling pathway (AID 743212; calls by dose curve)
# Summary of the method: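 HEK293H UAS-bla reporter cells, human PPARd system; compounds delivered in DMSO after 5 h plating, then at 37 C. Beta-lactamase FRET read, 2 h RT substrate step.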
# Sequence of Bile acid receptor (Homo sapiens) (Q96RI1 whole entry, looked up): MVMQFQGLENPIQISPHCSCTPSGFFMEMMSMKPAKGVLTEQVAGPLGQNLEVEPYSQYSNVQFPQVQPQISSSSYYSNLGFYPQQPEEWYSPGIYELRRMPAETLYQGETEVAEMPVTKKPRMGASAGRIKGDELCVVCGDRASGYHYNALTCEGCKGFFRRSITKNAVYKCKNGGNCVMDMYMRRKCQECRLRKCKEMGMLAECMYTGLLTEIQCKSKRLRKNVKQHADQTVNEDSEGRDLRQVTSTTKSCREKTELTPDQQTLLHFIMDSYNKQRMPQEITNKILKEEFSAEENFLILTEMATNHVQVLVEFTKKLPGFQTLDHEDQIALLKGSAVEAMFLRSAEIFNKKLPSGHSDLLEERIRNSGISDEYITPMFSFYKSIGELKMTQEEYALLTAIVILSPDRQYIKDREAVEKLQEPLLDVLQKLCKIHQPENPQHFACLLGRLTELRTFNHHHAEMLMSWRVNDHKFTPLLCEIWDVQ
# Sequence of Peroxisome proliferator-activated receptor delta (Homo sapiens) (Q03181 whole entry, looked up): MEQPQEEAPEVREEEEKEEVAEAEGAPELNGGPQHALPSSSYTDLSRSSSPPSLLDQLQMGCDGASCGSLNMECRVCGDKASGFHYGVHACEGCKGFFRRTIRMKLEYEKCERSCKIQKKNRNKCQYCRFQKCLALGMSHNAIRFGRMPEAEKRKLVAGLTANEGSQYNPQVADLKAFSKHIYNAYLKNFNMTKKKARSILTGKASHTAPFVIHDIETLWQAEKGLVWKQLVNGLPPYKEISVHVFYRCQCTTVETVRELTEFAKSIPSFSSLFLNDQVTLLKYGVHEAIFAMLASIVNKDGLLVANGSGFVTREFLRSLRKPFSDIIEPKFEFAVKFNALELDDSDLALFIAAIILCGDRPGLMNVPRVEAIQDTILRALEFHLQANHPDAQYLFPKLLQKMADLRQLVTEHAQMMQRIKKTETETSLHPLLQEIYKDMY
# Sequence of Retinoic acid receptor RXR-alpha (Homo sapiens) (P19793 whole entry, looked up): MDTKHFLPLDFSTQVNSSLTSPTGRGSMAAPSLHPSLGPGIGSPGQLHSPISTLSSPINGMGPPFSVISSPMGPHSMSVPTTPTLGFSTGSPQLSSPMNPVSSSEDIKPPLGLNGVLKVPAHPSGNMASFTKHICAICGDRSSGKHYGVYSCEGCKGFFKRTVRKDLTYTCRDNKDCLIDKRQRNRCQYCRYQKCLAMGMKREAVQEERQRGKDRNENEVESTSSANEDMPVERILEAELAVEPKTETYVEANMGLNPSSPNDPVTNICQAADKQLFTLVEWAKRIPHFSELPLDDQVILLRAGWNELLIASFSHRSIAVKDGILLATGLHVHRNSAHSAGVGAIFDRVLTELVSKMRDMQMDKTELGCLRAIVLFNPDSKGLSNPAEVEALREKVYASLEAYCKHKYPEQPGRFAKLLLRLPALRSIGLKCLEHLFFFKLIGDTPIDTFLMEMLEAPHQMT
SMILES,Potency [1],Potency [2],Potency [3],Potency [4],Potency [5],Potency [6],Potency [7],Potency [8],Potency [9],outcome [10],Potency [11],Potency [12],Potency [13],Potency [14],Potency [15],Potency [16],Potency [17]
CCCCCCCCCC(CC)c1ccc(S(=O)(=O)O)cc1 (stereo not drawn),48.9 µM (active) and 21.3 µM (active),inactive and 21.3 µM (active) and 21.9 µM (active),inactive,49.5 µM (active) [middle of 4 runs],–,–,–,–,–,–,–,–,–,–,–,–,–
[Cl-].[Cl-].[Cl-].[Fe+3],inactive,inactive,inactive,inactive,inactive,inactive,inactive,inactive,inactive,inactive,inactive,–,–,–,–,–,–
CCC[CH2][Sn]([Cl])([Cl])[CH2]CCC,3.13 µM (active) and 2.45 µM (active),125 nM (active) and 38.9 nM (active),155 nM (active) and 122 nM (active),–,–,222 nM (active) and 123 nM (active),249 nM (active) and 77.6 nM (active),1.11 µM (active) and 275 nM (active),–,–,1.76 µM (active) and 3.09 µM (active),140 nM (active) and 24.5 nM (active),77.9 nM (active) and 96.9 nM (active),–,–,–,–
CC(C)COC(=O)c1ccccc1C(=O)OCC(C)C,inactive,inactive,inactive,inactive,–,inactive,inactive,inactive,inactive,–,–,inactive,inactive,inactive,inactive,inactive,–
O=C1C(Cl)=C(Cl)C(=O)c2ccccc21,21.9 µM (active) and 12.3 µM (active),19.6 µM (active) and 49 µM (active),5.46 µM (active) and 5.45 µM (active),11 µM (active) and 19.5 µM (active),9.8 µM (active) and 6.17 µM (active),inactive and 49 µM (active),4.38 µM (active) and 9.77 µM (active),6.94 µM (active) and 12.3 µM (active),–,–,–,49 µM (active),4.87 µM (active) and 12.2 µM (active),–,–,–,inactive

# Source: PubChem BioAssay (Tox21)
